Assay outcomes as filed in PubChem.
Peg3 prom inh: Peg3 promoter activity inhibition | 1.7% of 360,000 active | HeLa PEG-Prom luciferase reporter, luminescence, overnight | inhibition, % at 20 µM;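 active = inhibition of at least 50% at 20 µM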
PAX8 reporter: inhibitors of PAX8 transcriptional activity in RMG-I cells; RMG-I TPO-luciferase reporter, SteadyGlo, 24 h; inhibition, % at 12.6 µM; 1.2% of 360,000 active;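 active = mean replicate inhibition at least 60% with every replicate also reaching 60%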;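 note: luciferase light reporting Pax8 driven TPO promoter activity; plate controls were median of neutral control wells for no effect and mitoxantrone controls for full effect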
HIF-2a inh: HIF-2a inhibition | 786-0 RCC cells HIF-2a reporter, luciferase luminescence, overnight | inhibition, % at 18.8 µM | 0.72% of 360,000 active;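 active = inhibition of the luminescence signal of 40% or more relative to plate controls, in a single-dose primary screen at 18.75 µM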
Shn3 inh set2: Schnurri-3 reporter inhibition in Clone20 osteoblasts. inhibition, % at 12.5 µM. Clone20 osteoblast Shn3 3'UTR firefly luciferase, 24 h. AID 588674. 0.52% of 360,000 active;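 active = mean inhibition of at least 75% with every replicate also reaching 75%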;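 note: 0% = median of neutral control wells and 100% = pilot-screen positive control compound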
TRPM1 prom inh: MITF TRPM1 promoter inhibition in SK-MEL-5 cells; SK-MEL-5 TRPM1 promoter luciferase, 24 h; inhibition, % at 12.5 µM; 0.83% of 330,000 active;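 active = mean inhibition across replicates of 60% or more, whatever share of single replicates reaches that level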
EBV LMP1 NFkB: inhibitors of Epstein-Barr LMP1-induced NF-kappaB reporter | LMP1-induced NF-kappaB luciferase reporter cells, luminescence | inhibition, % at 12.5 µM | 0.69% of 350,000 active; in the data active = inhibition above about 41%;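 note: 0% = neutral control wells and 100% = reference inhibitor control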
* hit, by the source's call; . = no result shown. In the library only some 2.8% were active in any assay of this set; here they are far more common.

SMILES	Peg3 prom inh	PAX8 reporter	HIF-2a inh	Shn3 inh set2	TRPM1 prom inh	EBV LMP1 NFkB
CC(C)NC(=O)[C@@]1(C)c2ccccc2C(=O)N(Cc2cc(C(F)(F)F)cc(C(F)(F)F)c2)[C@H]1c1ccc(CO)cc1	.	-23.0	.	.	.	.
O=C(O)C1C=CC(C(=O)O)c2ccccc21 (stereo not given)	4.8	93.2*	11.2	1.9	.	-14.8
CCCCn1nc(C(=O)Nc2cc(C(F)(F)F)ccc2N2CCOCC2)ccc1=O	13.2	93.4*	12.7	35.6	19.0	-2.1
CC(=O)Nc1ccc(/C(C)=N/Nc2nc(Nc3ccccc3)nc(N3CCOCC3)n2)cc1	-12.1	4.1	-10.9	41.9	-85.0	-64.1
C=C/C(C)=C/CC1C(=C)CCC2C(C)(C(=O)O)CCCC12C (stereo not given)	6.8	.	9.7	-22.6	-1.1	0.0
OC[C@@H]1[C@@H](c2ccccc2)C(c2ccccc2)=NN1c1ccccc1	13.8	19.7	10.7	0.8	8.3	-3.4
Cc1coc2c(C)c3oc(=O)cc(-c4ccccc4)c3cc12	74.5*	-7.1	5.9	-15.6	11.8	2.3
CCOC(=O)c1ccc(NC(=O)O[C@H]2[C@H](OC(=O)Nc3ccccc3)[C@@H](OC(=O)Nc3ccccc3)[C@@H](OC)O[C@@H]2CO)cc1	.	81.6*	.	.	.	.
CN(C)C(=O)NC1c2ccccc2-c2ccccc21	1.1	0.6	7.9	-10.2	13.3	-0.7
NC(=O)N=Nc1c2[nH]c3ccccc3nc-2c2ccccc12	71.8*	-6.4	23.0	6.9	48.6	-24.6
O=C(Nc1cccc(-c2cn3ccccc3n2)c1)c1cc2ccccc2oc1=O	72.5*	.	-89.4	-27.2	49.3	-96.6
CCOC(=O)C1=C(CSc2nc3ccccc3s2)NC(=O)NC1c1ccc(OC)cc1 (stereo not given)	63.5*	.	-16.0	66.6	5.4	30.5
COC(=O)C[C@H]1CC[C@H]2[C@H](COc3ccc(NC(=O)Nc4ccc(Cl)cc4)cc3C(=O)N2C)O1	.	20.6	.	.	.	.
CCN1/C(=C/c2ccc3cc(C)ccc3[n+]2CC)Sc2ccc3sccc3c21	110.7*	.	27.4	93.0*	100.1*	20.9
COc1ccc(NC(=O)N(C)C[C@H]2OCCCC[C@@H](C)Oc3ccc(NC(=O)Nc4ccc(C(F)(F)F)cc4)cc3C(=O)N([C@@H](C)CO)C[C@H]2C)cc1	.	-2.4	.	.	.	.
C[C@@H]1CCCCO[C@H](CN(C)S(=O)(=O)c2ccc(Cl)cc2)[C@H](C)CN([C@@H](C)CO)C(=O)c2cc(NS(=O)(=O)c3ccc(Cl)cc3)ccc2O1	.	74.3*	.	.	.	.
C[C@@H]1CN([C@@H](C)CO)C(=O)c2cc(NS(=O)(=O)c3ccc(F)cc3)ccc2O[C@@H](C)CCCCO[C@@H]1CN(C)S(=O)(=O)c1cn(C)cn1	.	-9.5	.	.	.	.
CCCCCSc1nc2c(c(=O)[nH]c(=O)n2C)n1CC	-10.4	-14.4	10.4	-2.0	-12.3	81.8*
N=C1S/C(=C\c2ccccc2)C(=O)N1c1ccc(F)cc1	7.8	3.4	10.8	-25.4	-10.6	66.6*
CSC(=S)NCc1cccnc1	46.8	64.3*	9.5	-4.7	-7.7	22.7
CO[C@H]1CN(C)C(=O)c2ccc(NC(=O)C3CC3)cc2OC[C@@H](C)N(C(=O)NC(C)C)C[C@@H]1C	.	5.5	.	.	.	.
Cc1oc(-c2ccc(Cl)cc2)nc1CN1CCC(C(=O)NCCCN2CCOCC2)CC1	-7.2	.	2.6	0.4	3.8	-12.2
O=C(CCc1ccccc1)NC(c1cccs1)c1cc(Cl)c2cccnc2c1O (stereo not given)	41.9	77.6*	4.5	81.4	56.4	53.9*
CN(C)C(=O)C[C@H]1CC[C@@H]2[C@H](COc3ccc(NS(=O)(=O)c4cccc(F)c4)cc3C(=O)N2C)O1	.	-7.8	.	.	.	.
CC(C)N(C(=O)c1sc2cc([N+](=O)[O-])ccc2c1Cl)C(C)C	12.1	-5.8	22.5	14.5	8.0	13.6
SMILES	Peg3 prom inh	PAX8 reporter	HIF-2a inh	Shn3 inh set2	TRPM1 prom inh	EBV LMP1 NFkB
C[C@@H]1CCCCO[C@H](CN(C)S(=O)(=O)c2ccc(Cl)cc2)[C@@H](C)CN([C@H](C)CO)C(=O)c2cc(NC(=O)Nc3cccc4ccccc34)ccc2O1	.	16.1	.	.	.	.
C[C@@H]1CCCCO[C@H](CN(C)Cc2ccc(C(F)(F)F)cc2)[C@@H](C)CN([C@@H](C)CO)C(=O)c2cc(NS(=O)(=O)c3ccccc3)ccc2O1	.	88.2*	.	.	.	.
CC(C)Cc1ccc(C(C)/C=C2/CCC(CN3CCCCC3)C2=O)cc1 (stereo not given)	91.1*	35.7	-5.6	73.9	17.9	-11.9
CO[C@H]1CN(C)C(=O)c2ccc(NC(=O)C3CC3)cc2OC[C@H](C)N(C(=O)C2CCOCC2)C[C@H]1C	.	-4.0	.	.	.	.
CC(C)N(C(=S)Nc1cc(S(=O)(=O)N2CCOCC2)ccc1Cl)c1ccccc1	8.7	-13.0	18.0	0.2	-3.9	3.4
CC(=O)NC(c1cccs1)c1cc([N+](=O)[O-])c2cccnc2c1O (stereo not given)	47.7	.	1.6	-27.7	11.5	23.8
O=C(NCC[C@H]1CC[C@H](NC(=O)C2CCCCC2)[C@@H](CO)O1)c1cnccn1	.	-2.6	.	.	.	.
O=c1c2c3nc4ccccc4nc3n(-c3ccc4c(c3)OCCO4)c2ncn1C1CCCC1	58.7*	.	-0.6	8.9	82.3*	-4.9
O=C(Nc1nc(-c2ccccn2)cs1)c1cccc(-n2cnnn2)c1	39.9	38.1	3.1	97.6*	41.8	29.9
CNC(=O)C[C@H]1CC[C@@H]2[C@@H](COc3ccc(NC(=O)c4cc(C)on4)cc3C(=O)N2C)O1	.	-50.7	.	.	.	.
Cc1cc(C(=O)COC(=O)c2n[nH]c3ccccc23)c(C)n1C	-131.9	.	-81.9	-23.2	-0.8	16.5
COc1ccccc1CNC(=O)C[C@@H]1CC[C@@H]2[C@H](COC[C@H](O)CN2C(=O)Nc2ccccc2)O1	.	-11.7	.	.	.	.
COc1ccc(-n2nc3c(N4CCC(C(=O)N5CCCCCC5)CC4)nnc(C)c3c2C)cc1	8.8	32.6	10.1	-3.1	10.7	6.2
O=C(Nc1cccc(F)c1)C1CCN(C(=O)N2CCOc3ccccc32)CC1	4.7	-12.5	10.7	-20.8	-6.7	84.2*
C[C@H](CO)N1C[C@H](C)[C@@H](CN(C)S(C)(=O)=O)Oc2ccc(NC(=O)CCC(F)(F)F)cc2CC1=O	.	-17.5	.	.	.	.
CCOC(=O)c1ccc(NC(=O)CSc2nc(N3CCOCC3)nc(N3CCOCC3)n2)cc1	23.2	-0.8	14.0	15.6	24.0	65.7*
C[C@@H]1CCCCO[C@H](CN(C)S(=O)(=O)c2ccc(F)cc2)[C@H](C)CN([C@@H](C)CO)C(=O)c2cc(NC(=O)Nc3ccc(C(F)(F)F)cc3)ccc2O1	.	58.1	.	.	.	.
CC(C)Cn1c(N)c(C(=O)COC(=O)c2ccc3c(c2)OCCO3)c(=O)n(C)c1=O	0.1	4.4	19.9	66.6	7.1	29.1
